Compounds without any hit were thinned out: in the full panel of roughly 83,000, 20% have a hit.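 Compound tested at a single concentration for 48 hours in 96-well plates; a percent growth value below 10 was scored as active.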 Unmarked numbers belong to inactive results. Activity calls are given as the source filed them.

Our source for the growth values is PubChem BioAssay (NCI).

Test systems include HCT-15 colon; HT29 colon; SNB-75 CNS; SNB-19 CNS; U251 CNS; PC-3 prostate; SK-MEL-5 melanoma; UACC-62 melanoma; LOX IMVI melanoma; SK-MEL-28 melanoma; SK-MEL-2 melanoma; EKVX NSCLC; SN12C renal; UO-31 renal; TK-10 renal; ACHN renal; CAKI-1 renal; A498 renal; MOLT-4 leukemia; CCRF-CEM leukemia.
Holding throughout (assay): NCI-60 one-dose screen, 48 h (100 = growth as untreated, 0 = no growth, -100 = all killed)
Common to all, as to conditions: 10 µM unless noted

Turning to `COCCCN1CC(O)=C(c2nc(-c3ccc(C)cc3)cs2)C1=N`, the growth in the test with HCT-15 colon is 110%; with HT29 colon, 128%; with SNB-75 CNS, 154%; in the test with SNB-19 CNS, 98.6%; with U251 CNS, 100%; in the test with PC-3 prostate, 94.3%. Further, the growth in the test on SK-MEL-5 melanoma is 103%; with UACC-62 melanoma it was 103%; in the test on LOX IMVI melanoma it was 102%; with SK-MEL-28 melanoma, 159%; with SK-MEL-2 melanoma, 113%; in the test with EKVX NSCLC it was 97.3%. Besides, the growth in the test on SN12C renal was 92.9%; with UO-31 renal, 80.6%; in the test on TK-10 renal, 138%; in the test with ACHN renal, 111%; in the test on CAKI-1 renal, 96.1%; in the test on A498 renal, 93.3%. The growth with MOLT-4 leukemia was 86.4%.

For the compound `COc1cccc(/C=N/NC(=O)c2cnn3c2NC(c2ccccc2)C3)c1Oc1ccccc1` (configuration not stated), the growth with HCT-15 colon is 49.8%; with HT29 colon it was 41.5%; in the test with SNB-75 CNS, 60.8%; with SNB-19 CNS it was 75.4%; in the test on U251 CNS, 83.9%; in the test with PC-3 prostate, 72.3%. In addition, the growth was 73% with SK-MEL-5 melanoma; 62.3% in the test with UACC-62 melanoma; 84.5% with LOX IMVI melanoma; 79.1% in the test on SK-MEL-28 melanoma; 66.2% with SK-MEL-2 melanoma; 93.7% in the test on EKVX NSCLC. In addition, the growth with SN12C renal is 104%; in the test on UO-31 renal, 77.4%; in the test on TK-10 renal, 94.3%; in the test on ACHN renal it was 87%; in the test with CAKI-1 renal, 78.2%; in the test with CCRF-CEM leukemia, 79.4%. Moreover, in the test with MOLT-4 leukemia, the growth is 75.2%.

As to `CCCCCCNC(=O)Oc1ccc(/C(=C(\C)c2ccccc2)c2ccc(OCCCN(C)C)cc2)cc1`, the growth was 25.9% with HCT-15 colon; 2.7% (active) in the test with HT29 colon; 86.8% in the test on SNB-75 CNS; 80.5% in the test with SNB-19 CNS; 67.3% with U251 CNS; 79.7% in the test on PC-3 prostate. Also, the growth in the test on SK-MEL-5 melanoma was 92.9%; in the test with UACC-62 melanoma, 56.1%; with LOX IMVI melanoma, 80.2%; in the test with SK-MEL-28 melanoma, 88.3%; in the test with SK-MEL-2 melanoma it was 92.3%; in the test with EKVX NSCLC, 91.1%. For the same compound, the growth was 80.7% in the test on SN12C renal; 57.8% in the test with UO-31 renal; 91.2% with TK-10 renal; 97.9% in the test with ACHN renal; 94.8% in the test on CAKI-1 renal; 77.6% in the test on CCRF-CEM leukemia. Also, in the test with MOLT-4 leukemia, the growth is 62.6%.

As to `CCCCCCCCO/N=C\c1c2c(O)c3c(O)c(C)c4c(c3c1O)C(=O)C(C)(O/C=C\C(OC)C(C)C(OC(C)=O)C(C)C(O)C(C)C(O)C(C)/C=C\C=C(\C)C(=O)N2)O4` (configuration not stated), the growth is 19.1% with HCT-15 colon; 2.82% (active) in the test on HT29 colon; 36% with SNB-75 CNS; 29.2% in the test with SNB-19 CNS; 13.7% in the test on U251 CNS; 13.1% with PC-3 prostate. The growth was 17.7% with SK-MEL-5 melanoma; 26.2% with UACC-62 melanoma; 30.2% with LOX IMVI melanoma; 51.5% in the test on SK-MEL-28 melanoma; -31.4% (active) in the test with SK-MEL-2 melanoma; 22.5% in the test with EKVX NSCLC. The growth was 21.8% with SN12C renal; 17.7% with UO-31 renal; 30% in the test with TK-10 renal; 25% in the test on ACHN renal; 13.1% with CAKI-1 renal; 19.8% in the test with CCRF-CEM leukemia. Further, the growth in the test with MOLT-4 leukemia was 12.9%.

Turning to `COc1cc2c(=O)n(CCN(C)C)c3c4cc5c(cc4ccc3c2cc1OC)OCO5`, the growth in the test on HCT-15 colon is -13.3% (active); in the test with HT29 colon it was 0.585% (active); with SNB-75 CNS, 17.8%; in the test with SNB-19 CNS, 6.11% (active); in the test with U251 CNS, -4.24% (active); with PC-3 prostate it was 7.26% (active). Further, the growth was -68.7% (active) in the test on SK-MEL-5 melanoma; -85.6% (active) in the test on UACC-62 melanoma; -58.3% (active) in the test with LOX IMVI melanoma; -33.9% (active) in the test on SK-MEL-28 melanoma; -65.1% (active) in the test on SK-MEL-2 melanoma; -1.09% (active) in the test on EKVX NSCLC. The growth in the test on SN12C renal is -4.74% (active); with UO-31 renal it was -77.6% (active); in the test on TK-10 renal, -76.2% (active); in the test on ACHN renal, -92.6% (active); in the test with CAKI-1 renal, -89.5% (active); in the test with CCRF-CEM leukemia, 2.56% (active). Moreover, the growth in the test on MOLT-4 leukemia was 3.91% (active).

As for `CCOC(=O)Oc1c(OC)cc(C(=O)c2ccc(OC)c(OC(=O)CCl)c2OC)cc1OC`, the growth was 16.6% with HCT-15 colon; 35.9% in the test with HT29 colon; 36.3% in the test on SNB-75 CNS; 22.8% in the test on SNB-19 CNS; 19% with U251 CNS; 23% in the test on PC-3 prostate. For the same compound, the growth with SK-MEL-5 melanoma was 34.9%; in the test on UACC-62 melanoma it was 30.6%; in the test on LOX IMVI melanoma, 43.5%; in the test on SK-MEL-28 melanoma, 47.4%; with SK-MEL-2 melanoma it was 8.91% (active); in the test on EKVX NSCLC it was 70%. Besides, the growth in the test on SN12C renal was 42.4%; in the test with UO-31 renal, 46.6%; with TK-10 renal it was 39.1%; in the test on ACHN renal, 36%; in the test with CAKI-1 renal it was 30.3%; in the test on CCRF-CEM leukemia, 15.9%. The growth in the test on MOLT-4 leukemia was 29.6%.

Turning to `NC(=NCCCOc1ccc(F)cc1)Nc1ccc(Cl)cc1`, the growth is 69.4% in the test with HCT-15 colon; 13.8% in the test with HT29 colon; 80.9% in the test with SNB-75 CNS; 55.2% in the test with SNB-19 CNS; 76.7% in the test with U251 CNS; 50.2% with PC-3 prostate. The growth with SK-MEL-5 melanoma is 4.33% (active); with UACC-62 melanoma, 56.8%; with LOX IMVI melanoma, 83.9%; in the test on SK-MEL-28 melanoma it was 88.3%; in the test with SK-MEL-2 melanoma, 84.6%; with EKVX NSCLC it was 52.8%. For the same compound, the growth was 65.1% with SN12C renal; 49.1% in the test with UO-31 renal; 64% with TK-10 renal; 18.3% in the test on ACHN renal; 39% in the test with CAKI-1 renal; 49.7% in the test on CCRF-CEM leukemia. Also, the growth with MOLT-4 leukemia was 23.5%.

On to `C=C(C)[C@@H]1CC[C@]2(C(=O)N3CCN(C)CC3)CC[C@]3(C)[C@H](CC[C@@H]4[C@@]5(C)CC[C@H](OCCC#N)C(C)(C)[C@@H]5CC[C@]43C)[C@@H]12`, for which the growth in the test on HCT-15 colon is 90.6%; in the test on HT29 colon it was 27.6%; with SNB-75 CNS it was 99.5%; in the test on SNB-19 CNS, 95.9%; in the test with U251 CNS it was 43.9%; with PC-3 prostate it was 72.2%. Moreover, the growth with SK-MEL-5 melanoma was 94.8%; with UACC-62 melanoma, 110%; in the test on LOX IMVI melanoma, 53.5%; in the test on SK-MEL-28 melanoma, 112%; in the test with SK-MEL-2 melanoma, 97.7%; in the test with EKVX NSCLC it was 101%. For the same compound, the growth is 90.7% in the test with SN12C renal; 81.8% in the test with UO-31 renal; 106% in the test with TK-10 renal; 103% in the test on ACHN renal; 99.8% in the test on CAKI-1 renal; 23% with CCRF-CEM leukemia. Also, the growth in the test on MOLT-4 leukemia is 59.7%.
